# Source: paper PMC7862700, “An all-to-all approach to the identification of sequence-specific readers for epigenetic DNA modifications on cytosine”
# Assays:
# Assay in all cases: DAPPL (digital affinity profiling via proximity ligation, sequencing); 10 mM Tris-HCl pH 7.5, 50 mM NaCl, 1 mM DTT, 4% glycerol, room temperature, 30 min; GST-TFs on glutathione beads, 16-mer random dsDNA library, 0.1% formaldehyde crosslink after washing; high values mean tight binding
# Details in all cases: protein: recombinant; tags: N-terminal GST; dsDNA, one strand shown
# [1] = target: T1, FLI1 (Homo sapiens, UniProt Q01543 1-452)
# T1 sequence: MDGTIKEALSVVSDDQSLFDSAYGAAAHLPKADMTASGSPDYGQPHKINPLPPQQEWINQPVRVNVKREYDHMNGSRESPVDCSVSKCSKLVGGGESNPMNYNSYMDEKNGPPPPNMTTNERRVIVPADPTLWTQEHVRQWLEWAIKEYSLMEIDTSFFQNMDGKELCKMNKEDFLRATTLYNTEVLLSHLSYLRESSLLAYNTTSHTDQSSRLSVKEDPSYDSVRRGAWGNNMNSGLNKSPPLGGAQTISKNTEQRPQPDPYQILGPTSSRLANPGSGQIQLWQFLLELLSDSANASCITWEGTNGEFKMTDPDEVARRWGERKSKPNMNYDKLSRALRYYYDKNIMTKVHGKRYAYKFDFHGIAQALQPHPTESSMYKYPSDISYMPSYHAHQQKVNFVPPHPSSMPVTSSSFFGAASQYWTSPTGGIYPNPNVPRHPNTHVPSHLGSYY
# Summary of the method: (§1)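 Binding signal is defined as a hexamer's read frequency for one factor over its frequency for the tag-only sample. To obtain reads, GST-fused human transcription factors were expressed in yeast, captured on glutathione beads, barcoded with DNA and pooled with that sample. Pools met 200 nmole of a 16-mer random double-stranded DNA library in Tris/NaCl/DTT/glycerol buffer for 30 min at room temperature before washing, 0.1% formaldehyde crosslinking, proximity ligation (BsaI/T4 ligase, 1 h, 37 °C), PCR and Illumina NextSeq500 sequencing.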
# [2] = target: T2, ELK1 (Homo sapiens, UniProt P19419 1-428)
# T2 sequence: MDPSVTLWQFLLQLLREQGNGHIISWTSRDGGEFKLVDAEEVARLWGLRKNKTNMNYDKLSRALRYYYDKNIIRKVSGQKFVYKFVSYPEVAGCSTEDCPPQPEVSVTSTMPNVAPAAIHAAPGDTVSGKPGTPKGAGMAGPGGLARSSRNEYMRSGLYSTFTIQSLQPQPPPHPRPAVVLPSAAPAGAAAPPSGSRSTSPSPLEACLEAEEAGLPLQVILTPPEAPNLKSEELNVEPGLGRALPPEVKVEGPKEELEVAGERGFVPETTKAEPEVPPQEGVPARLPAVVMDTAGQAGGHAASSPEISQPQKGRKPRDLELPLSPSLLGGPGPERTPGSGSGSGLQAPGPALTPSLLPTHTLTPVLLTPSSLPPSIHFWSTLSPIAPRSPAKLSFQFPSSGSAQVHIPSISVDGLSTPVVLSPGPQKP
# Summary of the method: as §1
# [3] = target: T3, GABPA (Homo sapiens, UniProt Q06546 1-454)
# T3 sequence: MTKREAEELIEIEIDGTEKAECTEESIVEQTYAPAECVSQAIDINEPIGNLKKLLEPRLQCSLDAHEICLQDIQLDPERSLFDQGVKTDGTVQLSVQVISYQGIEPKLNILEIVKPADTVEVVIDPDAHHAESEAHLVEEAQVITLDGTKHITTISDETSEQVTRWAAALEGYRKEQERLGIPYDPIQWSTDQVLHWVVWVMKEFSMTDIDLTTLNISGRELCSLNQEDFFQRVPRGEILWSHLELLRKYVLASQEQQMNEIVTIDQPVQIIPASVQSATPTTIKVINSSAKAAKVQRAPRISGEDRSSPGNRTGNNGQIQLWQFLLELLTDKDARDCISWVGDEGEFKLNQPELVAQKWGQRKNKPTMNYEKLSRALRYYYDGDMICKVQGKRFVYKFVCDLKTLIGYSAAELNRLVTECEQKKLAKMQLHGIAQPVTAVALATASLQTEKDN
# Summary of the method: as §1
# [4] = target: T4, ERG (Homo sapiens, UniProt P11308 1-479)
# T4 sequence: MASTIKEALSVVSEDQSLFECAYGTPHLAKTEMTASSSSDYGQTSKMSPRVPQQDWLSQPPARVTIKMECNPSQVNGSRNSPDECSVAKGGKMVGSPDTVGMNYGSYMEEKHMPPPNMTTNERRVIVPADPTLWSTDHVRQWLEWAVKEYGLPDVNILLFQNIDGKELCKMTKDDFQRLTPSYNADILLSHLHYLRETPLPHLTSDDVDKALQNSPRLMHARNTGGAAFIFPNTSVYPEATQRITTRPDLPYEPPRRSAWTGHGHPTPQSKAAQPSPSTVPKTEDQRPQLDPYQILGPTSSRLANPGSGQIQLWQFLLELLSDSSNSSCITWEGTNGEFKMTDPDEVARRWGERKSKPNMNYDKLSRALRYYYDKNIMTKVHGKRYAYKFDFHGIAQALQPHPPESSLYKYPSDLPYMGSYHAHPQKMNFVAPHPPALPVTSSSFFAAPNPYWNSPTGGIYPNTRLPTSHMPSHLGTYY
# Summary of the method: as §1
# [5] = target: ELF1 (Homo sapiens, UniProt P32519 1-619)
# Summary of the method: as §1
# [6] = target: T5, EHF (Homo sapiens, UniProt Q9NZC4 1-300)
# T5 sequence: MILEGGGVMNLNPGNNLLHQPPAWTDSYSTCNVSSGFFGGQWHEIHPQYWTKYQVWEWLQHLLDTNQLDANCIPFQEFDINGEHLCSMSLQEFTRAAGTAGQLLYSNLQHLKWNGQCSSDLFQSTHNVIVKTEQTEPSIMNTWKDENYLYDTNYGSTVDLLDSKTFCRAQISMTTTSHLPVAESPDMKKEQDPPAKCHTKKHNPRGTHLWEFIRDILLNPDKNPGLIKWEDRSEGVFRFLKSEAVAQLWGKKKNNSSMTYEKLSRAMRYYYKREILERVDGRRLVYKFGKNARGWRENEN
# Summary of the method: as §1
# [7] = target: SPIB (Homo sapiens, UniProt Q01892 1-262)
# Summary of the method: as §1
# [8] = target: T6, ELK3 (Homo sapiens, UniProt P41970 1-407)
# T6 sequence: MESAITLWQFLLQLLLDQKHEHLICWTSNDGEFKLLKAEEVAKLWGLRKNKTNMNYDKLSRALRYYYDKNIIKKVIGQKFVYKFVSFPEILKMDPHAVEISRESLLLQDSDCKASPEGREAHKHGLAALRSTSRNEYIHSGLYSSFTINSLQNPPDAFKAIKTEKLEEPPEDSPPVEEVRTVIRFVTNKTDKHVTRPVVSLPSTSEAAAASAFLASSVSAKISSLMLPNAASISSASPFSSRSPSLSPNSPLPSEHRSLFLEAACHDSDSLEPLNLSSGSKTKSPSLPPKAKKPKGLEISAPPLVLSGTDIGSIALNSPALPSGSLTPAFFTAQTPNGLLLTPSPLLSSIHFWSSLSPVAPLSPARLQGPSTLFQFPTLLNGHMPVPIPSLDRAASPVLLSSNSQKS
# Summary of the method: as §1
# [9] = target: T7, FEV (Homo sapiens, UniProt Q99581 1-238)
# T7 sequence: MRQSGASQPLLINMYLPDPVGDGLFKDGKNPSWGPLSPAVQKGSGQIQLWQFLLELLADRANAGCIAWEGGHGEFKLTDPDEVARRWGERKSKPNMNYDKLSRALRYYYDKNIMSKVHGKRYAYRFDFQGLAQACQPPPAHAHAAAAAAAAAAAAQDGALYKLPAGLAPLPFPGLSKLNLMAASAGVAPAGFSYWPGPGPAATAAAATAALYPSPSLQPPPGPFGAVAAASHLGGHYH
# Summary of the method: as §1
# [10] = target: ETV5 (Homo sapiens, UniProt P41161 1-510)
# Summary of the method: as §1
# [11] = target: T8, SPIC (Homo sapiens, UniProt Q8N5J4 1-248)
# T8 sequence: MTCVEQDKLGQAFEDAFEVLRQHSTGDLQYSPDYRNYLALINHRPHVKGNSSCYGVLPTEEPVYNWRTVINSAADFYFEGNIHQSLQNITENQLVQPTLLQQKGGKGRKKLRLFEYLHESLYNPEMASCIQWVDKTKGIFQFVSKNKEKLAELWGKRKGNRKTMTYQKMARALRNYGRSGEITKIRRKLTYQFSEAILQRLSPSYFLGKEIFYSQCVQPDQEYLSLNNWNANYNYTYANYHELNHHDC
# Summary of the method: as §1
# [12] = target: ETV1 (Homo sapiens, UniProt P50549 1-477)
# Summary of the method: as §1
# [13] = target: T9, ERF (Homo sapiens, UniProt P50548 1-548)
# T9 sequence: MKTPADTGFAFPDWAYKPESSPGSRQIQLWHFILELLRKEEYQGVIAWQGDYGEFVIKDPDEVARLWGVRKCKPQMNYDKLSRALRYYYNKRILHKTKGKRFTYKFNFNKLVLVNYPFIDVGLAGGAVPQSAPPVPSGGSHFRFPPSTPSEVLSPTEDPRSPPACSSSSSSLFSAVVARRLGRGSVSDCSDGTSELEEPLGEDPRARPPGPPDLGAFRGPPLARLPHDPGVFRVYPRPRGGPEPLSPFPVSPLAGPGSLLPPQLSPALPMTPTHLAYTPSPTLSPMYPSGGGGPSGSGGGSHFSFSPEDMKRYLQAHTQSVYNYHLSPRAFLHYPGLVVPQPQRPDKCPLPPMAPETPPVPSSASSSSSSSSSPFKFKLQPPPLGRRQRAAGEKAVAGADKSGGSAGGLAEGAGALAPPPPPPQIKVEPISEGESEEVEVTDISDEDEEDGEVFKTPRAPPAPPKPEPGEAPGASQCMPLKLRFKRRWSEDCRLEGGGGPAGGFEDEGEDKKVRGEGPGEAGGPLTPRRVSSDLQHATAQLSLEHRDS
# Summary of the method: as §1
# [14] = target: T10, ETV3L (Homo sapiens, UniProt Q6ZN32 1-361)
# T10 sequence: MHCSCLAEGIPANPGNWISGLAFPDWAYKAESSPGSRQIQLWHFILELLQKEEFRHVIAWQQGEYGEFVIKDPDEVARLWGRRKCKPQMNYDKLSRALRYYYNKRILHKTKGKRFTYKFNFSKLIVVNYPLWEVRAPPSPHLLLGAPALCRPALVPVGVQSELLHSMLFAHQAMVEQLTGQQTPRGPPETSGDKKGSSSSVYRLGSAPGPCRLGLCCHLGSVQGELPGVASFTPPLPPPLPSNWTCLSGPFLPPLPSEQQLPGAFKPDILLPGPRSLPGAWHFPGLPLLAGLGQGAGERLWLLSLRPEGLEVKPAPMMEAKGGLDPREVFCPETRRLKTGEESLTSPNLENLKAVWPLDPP
# Summary of the method: as §1
# [15] = target: T11, ETS2 (Homo sapiens, UniProt P15036 1-469)
# T11 sequence: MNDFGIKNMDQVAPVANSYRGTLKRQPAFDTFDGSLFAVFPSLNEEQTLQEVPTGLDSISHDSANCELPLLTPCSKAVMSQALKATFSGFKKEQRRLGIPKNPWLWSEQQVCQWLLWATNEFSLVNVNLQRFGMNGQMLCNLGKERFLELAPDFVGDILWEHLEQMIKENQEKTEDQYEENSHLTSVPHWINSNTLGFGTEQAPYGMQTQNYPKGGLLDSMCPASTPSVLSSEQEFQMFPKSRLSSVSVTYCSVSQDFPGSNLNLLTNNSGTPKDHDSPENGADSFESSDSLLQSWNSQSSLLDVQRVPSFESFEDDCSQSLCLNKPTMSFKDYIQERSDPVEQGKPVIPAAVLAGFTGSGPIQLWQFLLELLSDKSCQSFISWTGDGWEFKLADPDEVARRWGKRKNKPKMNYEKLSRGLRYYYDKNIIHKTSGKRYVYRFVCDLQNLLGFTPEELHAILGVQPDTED
# Summary of the method: as §1
# [16] = target: T12, SPDEF (Homo sapiens, UniProt O95238 1-335)
# T12 sequence: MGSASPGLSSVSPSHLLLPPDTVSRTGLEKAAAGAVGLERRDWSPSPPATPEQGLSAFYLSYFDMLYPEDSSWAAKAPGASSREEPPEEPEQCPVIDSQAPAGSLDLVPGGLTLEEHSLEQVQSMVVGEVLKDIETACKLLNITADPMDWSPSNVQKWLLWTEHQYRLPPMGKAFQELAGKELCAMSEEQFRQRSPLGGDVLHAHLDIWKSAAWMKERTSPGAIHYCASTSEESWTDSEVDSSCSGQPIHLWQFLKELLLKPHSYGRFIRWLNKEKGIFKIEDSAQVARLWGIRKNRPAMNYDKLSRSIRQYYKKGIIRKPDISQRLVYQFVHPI
# Summary of the method: as §1
# [17] = target: T13, ETV3 (Homo sapiens, UniProt P41162-2 1-143)
# T13 sequence: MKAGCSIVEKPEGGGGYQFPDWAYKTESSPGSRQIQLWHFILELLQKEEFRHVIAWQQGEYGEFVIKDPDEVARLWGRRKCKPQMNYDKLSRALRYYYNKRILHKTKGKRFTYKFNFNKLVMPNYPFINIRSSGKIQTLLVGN
# Summary of the method: as §1
# [18] = target: ETV6 (Homo sapiens, UniProt P41212 1-452)
# Summary of the method: as §1
# Sequence of ETV1 (P50549 whole entry): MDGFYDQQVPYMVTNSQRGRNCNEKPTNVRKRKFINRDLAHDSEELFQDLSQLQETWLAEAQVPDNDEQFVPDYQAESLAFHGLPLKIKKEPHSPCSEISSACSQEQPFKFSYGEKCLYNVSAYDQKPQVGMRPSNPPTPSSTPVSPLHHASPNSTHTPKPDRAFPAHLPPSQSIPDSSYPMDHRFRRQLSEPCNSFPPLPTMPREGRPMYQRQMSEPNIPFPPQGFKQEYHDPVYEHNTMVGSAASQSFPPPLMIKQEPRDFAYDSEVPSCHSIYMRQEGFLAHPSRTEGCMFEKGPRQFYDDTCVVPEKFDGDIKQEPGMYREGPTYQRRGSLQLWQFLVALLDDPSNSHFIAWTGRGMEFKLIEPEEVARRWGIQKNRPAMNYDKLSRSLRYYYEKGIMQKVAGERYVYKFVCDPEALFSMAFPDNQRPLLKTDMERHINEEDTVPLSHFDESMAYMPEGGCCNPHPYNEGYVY
# Sequence of SPIB (Q01892 whole entry): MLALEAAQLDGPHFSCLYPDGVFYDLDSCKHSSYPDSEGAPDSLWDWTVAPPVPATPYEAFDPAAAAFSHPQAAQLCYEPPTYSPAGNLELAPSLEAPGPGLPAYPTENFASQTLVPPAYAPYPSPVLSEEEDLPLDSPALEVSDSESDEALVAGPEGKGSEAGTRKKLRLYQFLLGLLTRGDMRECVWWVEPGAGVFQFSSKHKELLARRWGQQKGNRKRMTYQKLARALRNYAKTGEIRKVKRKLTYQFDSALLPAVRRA
# Sequence of ETV5 (P41161 whole entry): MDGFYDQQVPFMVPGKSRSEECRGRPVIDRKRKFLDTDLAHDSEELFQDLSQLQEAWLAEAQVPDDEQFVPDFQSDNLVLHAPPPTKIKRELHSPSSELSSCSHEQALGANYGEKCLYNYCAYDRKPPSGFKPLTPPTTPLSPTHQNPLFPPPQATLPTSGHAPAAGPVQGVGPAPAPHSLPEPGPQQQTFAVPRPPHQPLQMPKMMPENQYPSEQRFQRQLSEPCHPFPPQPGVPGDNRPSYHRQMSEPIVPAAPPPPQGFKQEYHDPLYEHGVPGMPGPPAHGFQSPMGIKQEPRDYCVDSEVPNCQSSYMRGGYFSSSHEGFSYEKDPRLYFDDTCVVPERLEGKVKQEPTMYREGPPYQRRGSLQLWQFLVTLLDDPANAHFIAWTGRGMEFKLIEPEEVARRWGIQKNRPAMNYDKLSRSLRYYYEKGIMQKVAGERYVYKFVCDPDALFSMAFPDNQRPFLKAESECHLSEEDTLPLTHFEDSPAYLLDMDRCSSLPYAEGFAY
# Sequence of ELF1 (P32519 whole entry): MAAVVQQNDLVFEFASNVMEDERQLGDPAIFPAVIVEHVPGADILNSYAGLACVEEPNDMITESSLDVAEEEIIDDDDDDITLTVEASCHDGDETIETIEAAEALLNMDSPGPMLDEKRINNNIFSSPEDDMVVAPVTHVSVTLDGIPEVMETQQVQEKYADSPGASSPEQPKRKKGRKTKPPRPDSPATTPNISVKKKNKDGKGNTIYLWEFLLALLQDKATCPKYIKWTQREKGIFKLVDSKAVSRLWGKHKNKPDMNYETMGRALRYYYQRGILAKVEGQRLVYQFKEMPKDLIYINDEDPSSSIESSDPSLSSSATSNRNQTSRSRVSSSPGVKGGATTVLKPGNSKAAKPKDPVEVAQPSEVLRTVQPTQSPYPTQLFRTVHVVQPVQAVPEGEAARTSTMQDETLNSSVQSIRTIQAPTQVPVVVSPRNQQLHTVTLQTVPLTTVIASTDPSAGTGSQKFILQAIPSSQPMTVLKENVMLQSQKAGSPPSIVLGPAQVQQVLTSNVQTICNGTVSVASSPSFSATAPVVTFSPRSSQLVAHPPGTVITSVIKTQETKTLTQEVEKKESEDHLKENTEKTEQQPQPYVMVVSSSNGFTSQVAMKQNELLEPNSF
# Sequence of ETV6 (P41212 whole entry): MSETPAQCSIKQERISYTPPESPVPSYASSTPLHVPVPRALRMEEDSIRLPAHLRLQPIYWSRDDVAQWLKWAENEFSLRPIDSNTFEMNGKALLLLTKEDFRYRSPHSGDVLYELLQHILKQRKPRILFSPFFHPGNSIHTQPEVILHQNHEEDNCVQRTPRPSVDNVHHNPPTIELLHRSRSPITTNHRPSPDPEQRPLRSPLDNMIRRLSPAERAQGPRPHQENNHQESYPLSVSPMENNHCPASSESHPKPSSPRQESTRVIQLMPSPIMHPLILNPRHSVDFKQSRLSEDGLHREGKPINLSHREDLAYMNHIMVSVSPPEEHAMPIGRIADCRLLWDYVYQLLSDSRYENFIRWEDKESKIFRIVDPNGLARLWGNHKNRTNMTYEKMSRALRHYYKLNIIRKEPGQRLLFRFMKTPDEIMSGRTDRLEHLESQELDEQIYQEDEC
sequence,measurement,setting,value
CAACCG,binding signal,[1],"1.11 fold enrichment (6-mer frequency, TF over GST control)"
same,binding signal,[2],"1.13 fold enrichment (6-mer frequency, TF over GST control)"
same,binding signal,[3],"1 fold enrichment (6-mer frequency, TF over GST control)"
same,binding signal,[4],"1.11 fold enrichment (6-mer frequency, TF over GST control)"
same,binding signal,[5],"1.03 fold enrichment (6-mer frequency, TF over GST control)"
same,binding signal,[6],"1.06 fold enrichment (6-mer frequency, TF over GST control)"
same,binding signal,[7],"1.15 fold enrichment (6-mer frequency, TF over GST control)"
same,binding signal,[8],"1.2 fold enrichment (6-mer frequency, TF over GST control)"
same,binding signal,[9],"1.28 fold enrichment (6-mer frequency, TF over GST control)"
same,binding signal,[10],"1.03 fold enrichment (6-mer frequency, TF over GST control)"
same,binding signal,[11],"1.02 fold enrichment (6-mer frequency, TF over GST control)"
same,binding signal,[12],"1.06 fold enrichment (6-mer frequency, TF over GST control)"
same,binding signal,[13],"1.03 fold enrichment (6-mer frequency, TF over GST control)"
same,binding signal,[14],"1.09 fold enrichment (6-mer frequency, TF over GST control)"
same,binding signal,[15],"1.11 fold enrichment (6-mer frequency, TF over GST control)"
same,binding signal,[16],"1.15 fold enrichment (6-mer frequency, TF over GST control)"
same,binding signal,[17],"1.08 fold enrichment (6-mer frequency, TF over GST control)"
same,binding signal,[18],"1.13 fold enrichment (6-mer frequency, TF over GST control)"
